Assay results taken from ChEMBL document CHEMBL3988442, “University of Dundee, Small-Polar-MMV Screening Library” (2021).
In all, about 48,000 compounds went through this assay and about 13,000 (27%) showed an effect of 50% or more. Some of the results follow.

test system: Wolbachia pipientis; assay: Anti-Wolbachia Cell-Based Screen; assay type: functional; set-up: scale not given: in the data most compounds retested in dose-response had high values; conditions: 5 µM

Structure (SMILES) | Percent Effect [%]
Cc1cc(C2CCCN2CCCS(=O)(=O)c2ccccc2)no1 (stereo not drawn) | -10.32
Cc1cc(C)n(CCCN(C)C(=O)C2COc3ccccc3C2)n1 (stereo not drawn) | -47.38
O=C(c1cnccn1)N1CCN2C[C@H](OCC3CC3)C[C@H]2C1 | -2.249
CCc1ccc2nc(C)cc(C(=O)N[C@@H]3C[C@@H](CO)N(C)C3)c2c1 | 90.46
CC(C)c1cc(C(=O)N2CCN(c3ncc4c(n3)CCOC4)CC2)on1 | 106.5
Cc1cncc(C(=O)N2CCCCC2c2nc[nH]n2)c1 (stereo not drawn) | 2.614
O=C(NS(=O)(=O)c1ccc(C2CCCCC2)cc1)C1COCCO1 (stereo not drawn) | -16.34
CCCc1nc(C(=O)N2C[C@H](CO)C[C@H](CN3CCOCC3)C2)cs1 | -13.1
O=C(c1cccnc1)N1CCc2onc(CN3CCCC3)c2C1 | -1.696
CCN(C(=O)c1ccc2nnc(C3CCN(C)C3)n2c1)C(C)C.O=C(O)C(F)(F)F (stereo not drawn) | -13.6
O=C(NCCc1cccs1)NCC(O)c1cccc(F)c1 (stereo not drawn) | 94.53
CC(C)(C)c1nnc(CN2CCOC(Cn3cncn3)C2)o1 (stereo not drawn) | 5.198
COCCN(Cc1ccoc1)C(=O)c1ccc(Cl)s1 | 106
Cc1noc(C)c1CCC(=O)N1CCCC(n2cccn2)C1 (stereo not drawn) | 112.2
Cc1nc2c(c(C)c1CC(=O)NCc1cccs1)c(=O)[nH]n2C | 165.2
O=C([C@H]1C[C@H]2OCC[C@H]2N(C(=O)c2ccnnc2)C1)N1CCCCO1 | -6.312
CCCc1nnc(NC2CCN(Cc3ccc(F)c(F)c3)CC2)o1 | -13.59
CCSc1ccc(NC(=O)NC(C)c2ccncc2)cn1 (stereo not drawn) | 4.069
CC(C)Cn1cncc1CNC(=O)c1cccc(-n2cnnc2)c1 | 1.824
O=C(NCCOc1ncc(Cl)cc1Cl)c1ccncc1F | -4.331
N[C@@H]1CC[C@H](C(=O)NCCc2nc(-c3ccccc3)cs2)C1 | 11.72
O=C(c1ccc(C2CCCO2)s1)N1CCS(=O)(=O)CC1 (stereo not drawn) | -17.24
CC(NCc1ccccc1Br)c1ccc2[nH]c(=O)[nH]c2c1 (stereo not drawn) | -2.776
Cc1ccccc1OCCSc1nnc(CC2CCS(=O)(=O)C2)n1C (stereo not drawn) | 3.275
Cc1ccc(-n2ncc(C(=O)N(C)C3CCN(C)CC3)c2N)cc1C | 137.5

Structure (SMILES) | Percent Effect [%]
O=C(c1cccc(Cl)c1F)N1CCOC2(CNCCOC2)C1 (stereo not drawn) | -25.29
CC(O)C1CCN(c2cc(Cl)ccc2C#N)CC1 (stereo not drawn) | -3.342
CSc1ccc(-c2cc(CN)nc3ccnn23)cc1.Cl | 95
CC(C)c1cc(C(=O)N2CCCN(Cc3ccccc3)CC2)n[nH]1 | -13.62
Cc1nc(CNC(=O)NC2CCCN(c3ncccn3)C2)cs1 (stereo not drawn) | 115.1
CCC(CNS(=O)(=O)c1c[nH]cn1)Oc1ccccc1F (stereo not drawn) | -7.945
CCCN(CC1CC1)C(=O)CN1CCCC1c1cnn(C)c1 (stereo not drawn) | -10.58
Cc1ccc2oc(C(=O)N3CCCC(c4noc(C)n4)C3)cc2n1 (stereo not drawn) | -6.015
Cc1ccc(C(=O)N2C[C@H](OCc3cccnc3)[C@H]3COC[C@H]32)cn1 | 93.92
COc1ccc(-c2cnc(CN3CCn4c(C)nnc4C3)o2)cc1 | -11.18
COc1ccc(CC(=O)Nc2c(C)nc(N3CCOCC3)nc2C)cc1 | 11.03
Cc1nc(NC(=O)C2(C)CN(C)CCO2)sc1C.Cl (stereo not drawn) | 123.3
CNc1ncc(CN(C)C(=O)c2ccc(C3CCCO3)s2)cn1 (stereo not drawn) | -2.521
COc1ccc2c(c1)CN(c1nc(C)cc(C)n1)CC2 | -6.244
CNc1cc(N2CCCC2CNCc2ccccn2)ncn1 (stereo not drawn) | -5.969
c1ccc2c(c1)COC1(CCCCC1)N2 | 87.69
COCCn1cc(C(=O)N2CCCC2c2cc(C)on2)c2ccccc21 (stereo not drawn) | -11.13
C=Cn1ncc(CN2CCc3nc(-c4ccncc4)nc(O)c3C2)c1C | 95.82
COc1cccc(-c2n[nH]c3c2CN(C(=O)C2=C(C)OCCO2)CC3)c1 | 9.828
COc1cc2cc(C(=O)O)n(C)c2cc1OC | -4.689
CC1CCN(C(CNC(=O)CCn2cccn2)c2cccs2)CC1 (stereo not drawn) | 3.155
CCOc1ccnc(N2CCN(C(=O)CCc3ccsc3)CC2)n1 | 8.96
COc1ccccc1OCc1cc(C(=O)N2CCCCCC2CO)n[nH]1 (stereo not drawn) | -25.79
CC(C)CC(=O)N1CCCC2(CC(C(=O)Nc3ccccc3)=NO2)C1 (stereo not drawn) | 115.3
Clc1cc(NCc2nccs2)nc2[nH]ccc12 | 109.6

Structure (SMILES) | Percent Effect [%]
Cc1ccc(N2CC[C@H]3O[C@@H](C(=O)N4CCCCO4)CC[C@H]32)nn1.O=C(O)C(F)(F)F | 113.9
COCCN1CCN(CC(=O)N(C)Cc2ccccc2)CC1C (stereo not drawn) | 2.857
Cc1ccn(CCC(=O)N2CCCC(Cc3cccnc3)C2)n1 (stereo not drawn) | 122.4
CCN(Cc1cccc(C(=O)Nc2c(C)cnn2C)c1)[C@H]1COC[C@@H]1O | 2.472
COc1cccc(Cl)c1C(C(=O)O)N(C)Cc1c(C)n[nH]c1C (stereo not drawn) | -23.52
CC(C)N(C)[C@@H]1CCN(C(=O)c2ccc[nH]2)[C@H]1Cc1cnn(C)c1 | -2.599
CC(=O)Nc1nc(C(=O)N2CCC(Nc3cccnn3)CC2)cs1 | -3.618
CC(C)c1noc(CN2CCCN(Cc3cccs3)CC2)n1 | 67.59
CNC(=O)CN(C)c1nc(-c2ccc(C(N)=O)cc2)nc2c1CCNC2 | 117.3
CNC(=O)N(Cc1c(F)cccc1F)C1CCCC1 | -10.49
Cc1nn(C)c(C)c1C1CCCN1C(=O)c1ccc(CN(C)C)cc1 (stereo not drawn) | 0.5484
CC(C)Cc1noc(CN(C)C[C@]2(O)CCCN3CCCC[C@@H]32)n1 | 1.802
Cn1cc(C[C@H]2[C@@H](OCC3CC3)CCN2C(=O)c2ccc[nH]2)cn1 | -34.09
CC(C)c1cnc(CN2C(=O)CC3(CCSC3)C2=O)o1 (stereo not drawn) | 17.31
CNC(=O)Cc1csc(NC(=O)C2CSCCC(=O)N2)n1 (stereo not drawn) | 9.778
Cc1noc(OCCOc2ccc(C#N)cc2)n1 | 1.206
NC(=O)c1ccc(NC(=O)N2CCN(c3cccs3)CC2)c(F)c1 | -5.895
CC(C)C(=O)N1CCCC2(CC(C(=O)NCc3cccnc3)=NO2)C1.O=C(O)C(F)(F)F (stereo not drawn) | -6.89
CCc1cc(C)c(C(=O)N2CCCC(c3nnn[nH]3)C2)o1 (stereo not drawn) | 6.83
CCN(CC(=O)NCCc1nc(C)no1)Cc1ccc(Cl)cc1 | -3.181
N#Cc1cccc(C(=O)N2CC[C@H]3[C@H]2CCN3CC2CCOCC2)c1.O=C(O)C(F)(F)F | -18.46
COC1CN(C(=O)NCC(N)=O)CCC(=O)N(C)c2ccccc21 (stereo not drawn) | 111.8
CC(COc1ccccc1)NCc1nc(-c2cccnc2)no1 (stereo not drawn) | -6.485
CC(=O)NCc1nc(Cc2cccc(Cl)c2)nn1C1CCN(C)CC1 | 14.05
CNC(=O)[C@H]1C[C@H]2OCC[C@H]2N(Cc2cccc3ccccc23)C1.O=C(O)C(F)(F)F | 25.43

Structure (SMILES) | Percent Effect [%]
O=C(c1ccc2c(c1)CCCC2)N1CCOCC1c1ncon1 (stereo not drawn) | 4.25
CCCc1n[nH]c(C2CN(C(=O)c3cccnc3N(C)C)CCO2)n1 (stereo not drawn) | 106.9
NC(=O)C(CNC(=O)Cc1ccsc1)Cc1ccc(F)cc1 (stereo not drawn) | 90.7
Cc1ncc(CNC2CCCN(Cc3noc(C4CC4)n3)C2)s1 (stereo not drawn) | -12.11
CCCC(C)C(=O)N1CCC(c2cc(N3CCOCC3)nc(C)n2)CC1 (stereo not drawn) | 8.426
CN(Cc1ccco1)C1CCC12CCN(C(=O)N1CCCC1)CC2.O=C(O)C(F)(F)F (stereo not drawn) | -11.51
O=C(O)C(F)(F)F.O=C1CCCN1Cc1nnc2n1CCN(Cc1ccco1)CC2 | 95.89
COCCn1ccnc1C1CCN(C(=O)c2cccc(COC)n2)CC1 | -13.9
CCc1noc(CN(CC)C(=O)c2ccc3ncsc3c2)n1 | -4.547
Cn1cc(CN2CCCn3cnc(COCC4CC4)c3C2)cn1 | -7.099
CC(=O)N(C)c1nc(CN2CCN(c3nccs3)CC2)cs1 | -57.57
CNc1ccc(CC2CCCN(C(=O)c3scnc3C)C2)nn1 (stereo not drawn) | 109.5
CNC(=O)[C@@H]1CN(C(=O)CCOC)C[C@H]1c1ccnc(N2CCCC2)n1.Cl | 97.41
Brc1ccc(CNCc2nnc3n2CCC3)s1.Cl | 7.308
CCN(CC)S(=O)(=O)c1ccc2c(c1)N(Cc1ccccn1)C(=O)CS2 | 124.5
CC(=O)N1CCN(c2ccccc2CNc2cc(F)cc(F)c2)CC1 | 2.493
Cc1nc(C)n(CC2CCCN2Cc2ccccn2)n1 (stereo not drawn) | 5.197
CCN(C)S(=O)(=O)N1CCCC(CO)(CC=C(C)C)C1 (stereo not drawn) | -20.38
COCCN1CCC(NC(=O)NCC2(c3ccccc3)CC2)C1 (stereo not drawn) | -5.464
CCn1c(CC2CCN(C(=O)C3COCCO3)CC2)nn(C)c1=O (stereo not drawn) | -4.106
CC(=O)Nc1nc(CN2CCOC(Cn3cccn3)C2)cs1 (stereo not drawn) | 107.9
CN(C)C(=O)CNC(=O)c1ccc2c(-c3nccs3)noc2c1 | -0.7255
CSC1=Nc2c(cnn2-c2cccc(Cl)c2)C2=NCCCN12 | 101.8
